Hits are enriched below; roughly 1.3% of the tested compounds scored in any of these assays.
GALK inh: qHTS Assay for Inhibitors of Human Galactokinase (GALK); Purified GALK, Kinase-Glo residual ATP luminescence; AID 1868, 2009; Potency, µM (top dose mostly 57.5 µM), inactives show at the highest dose activity change, negative = inhibition, most hits filed as inhibitors; 270,000 compounds, 0.007% hits; further: potency means the concentration at half of the fitted maximal effect
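GALK at 5 nM final was combined with compound, 35 uM ATP and 100 uM galactose in HEPES pH8.0 with MgCl2 and DTT. The reaction ran one hour at room temperature before luminescent ATP detection.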
TrxR1 substrate: qHTS Assay for Substrates of Mammalian Selenoprotein Thioredoxin Reductase 1 (TrxR1): qHTS; Thioredoxin reductase 1, cytoplasmic (Rattus norvegicus), O89049; purified TrxR1 substrate turnover, NADPH consumption readout; Potency, µM (doses to about 114 µM), inactives show at the highest dose activity change, negative = substrate turnover; 390,000 compounds, 0.01% hits; AID 588456, 2011; further: potency means the concentration at half of the fitted maximal effect; nearly all actives have a fitted effect of over 50% in size
Target sequence (O89049 whole entry, looked up): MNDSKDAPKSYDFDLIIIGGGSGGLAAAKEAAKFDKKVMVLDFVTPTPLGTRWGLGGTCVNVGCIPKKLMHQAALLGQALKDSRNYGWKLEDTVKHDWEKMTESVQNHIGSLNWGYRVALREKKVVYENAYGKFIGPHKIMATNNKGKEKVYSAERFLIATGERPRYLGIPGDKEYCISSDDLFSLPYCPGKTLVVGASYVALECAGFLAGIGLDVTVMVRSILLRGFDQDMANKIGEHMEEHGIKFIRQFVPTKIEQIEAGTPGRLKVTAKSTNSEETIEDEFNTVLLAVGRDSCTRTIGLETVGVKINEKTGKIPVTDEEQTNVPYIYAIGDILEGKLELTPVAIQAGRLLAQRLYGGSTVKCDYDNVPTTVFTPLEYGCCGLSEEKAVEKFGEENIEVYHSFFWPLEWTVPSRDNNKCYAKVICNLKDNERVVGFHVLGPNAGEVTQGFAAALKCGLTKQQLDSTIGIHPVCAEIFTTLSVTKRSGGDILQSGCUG
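Rat TrxR1, dispensed at 90 nM, was prereduced with 400 uM NADPH (final) for 5 min at ~22 deg C, then incubated with compound 15 min before 400 uM selenite. A first-read NADPH fluorescence drop versus no-compound background flagged substrates.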
KAT2A inh: qHTS Assay for Inhibitors of GCN5L2 | Potency, µM (doses to about 58.9 µM), for the others: at the top dose activity change, negative = inhibition, hits mostly inhibitors | Histone acetyltransferase KAT2A (Homo sapiens), Q92830 | 390,000 compounds, 0.21% hits | AID 504327, 2011 | GCN5L2 HAT assay, ThioGlo1 CoA-SH fluorescence; further: potency means the concentration at half of the fitted maximal effect
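Enzyme at 20nM final was mixed with library compounds for 15 min at room temperature. Peptide H3(1-25) at 75uM, acetyl-CoA at 70uM and ThioGlo1 at 50uM were then added. Plates were read immediately and after 20 min (Ex340nm/Em540nm).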
Pin1 inh: qHTS Assay to Find Inhibitors of Pin1; AID 504891, 2011; 390,000 compounds, 0.009% hits; Peptidyl-prolyl cis-trans isomerase NIMA-interacting 1 (Homo sapiens), Q13526; Pin1 FP peptide displacement, HiFluor488, 10 min; Potency, µM (highest dose often 115 µM), for the others: at the highest dose activity, negative = inhibition, actives largely listed as inhibitors; active means well fitted inhibition curve with a large enough effect in the polarisation, with a control signal flat, not every such curve was filed as active; inconclusive means small, poorly fitted or top-dose-only effect, or effect the other way, or a change in a side signal; inactive means no such curve, though single readings can be large or run the other way; the % refers to the polarisation; further: potency means the concentration at half of the fitted maximal effect
Target sequence (Q13526 whole entry, looked up): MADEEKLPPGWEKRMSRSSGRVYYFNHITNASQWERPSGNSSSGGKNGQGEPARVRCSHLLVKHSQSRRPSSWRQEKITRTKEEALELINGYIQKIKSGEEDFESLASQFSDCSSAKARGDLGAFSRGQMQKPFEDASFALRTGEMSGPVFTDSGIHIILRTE
Giardia kill: Small Molecules that selectively kill Giardia lamblia: qHTS; Giardia lamblia trophozoite viability; activity change, % at 7.66 µM, hits read low; 340,000 compounds, 0.15% hits; AID 540267, 2011; in the data active means activity change below about -80%; inconclusive means between about -30% and that limit;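 further: parasites exposed to compound for two days anaerobically before the ATP read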
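Luminescence from cellular ATP indicates surviving trophozoites (100 cells/well) following 48 hrs anaerobic compound treatment at 37 deg C; signal develops 15-30 min at room temperature.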
TrxR1 inh: qHTS Assay for Inhibitors of Mammalian Selenoprotein Thioredoxin Reductase 1 (TrxR1): qHTS; Thioredoxin reductase 1, cytoplasmic (Rattus norvegicus), O89049; recombinant rTrxR1, NADPH fluorescence consumption, selenite substrate; Potency, µM (highest dose often 114 µM), for the others: top-dose activity change, negative = inhibition, usual class: inhibitors; 390,000 compounds, 1% hits; further: potency means the concentration at half of the fitted maximal effect; nearly all actives have a fitted effect of over 65% in size
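Rat TrxR1 (90 nM in the dispensed reagent) was pre-reduced with 400 uM NADPH for 5 min at room temperature, then incubated with compound for 15 min. After 400 uM selenite was added, NADPH fluorescence (Ex 340/Em 450 nm) was followed for 8 min.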
The depositor's hits bear a star; u = inconclusive; x = no result shown; [ ] = dose if it differs, or a comment. Unless noted, the call rests on the fitted dose curve; in most records, active means well fitted curve in the direction sought with a large enough effect; inconclusive means small, poorly fitted or top-dose-only effect, or another doubt; inactive means no such curve, though single readings can be large; an effect the other way counts as inactive or inconclusive. On the % scale 0 is the no-effect control and ±100 the full control effect.

SMILES	GALK inh	TrxR1 substrate	KAT2A inh	Pin1 inh	Giardia kill	TrxR1 inh
CN(c1ccccc1)c1ccc(CNc2nn3c(=O)c4ccccc4nc3s2)cc1	x	x	x	-1%	x	x
COc1ccc(C(C)=O)cc1COC(=O)c1cc(=O)c2ccccc2o1	15%	13%[0.0914 µM]	-3%	-5%	-16	13µM*
COCCn1c(C)c(C)c(S(=O)(=O)c2ccccc2)c1N	6%	4%	-10%	u	-12	20µM*
CCC(C)C(NC(=O)OC(C)(C)C)C(=O)NC1COC2CC(n3cc(C)c(=O)[nH]c3=O)OC12 (stereo not given)	x	2%	x	-4%	1	7%
Cc1ccc(NC(=O)c2cc(N3C(=O)C=CC3=O)ccc2N2CCOCC2)cc1Cl	0%	-9%	u	0%	-1	3.5µM*
Cc1ccc(CNC(=O)c2cc3c(=O)n(C)c4ccccc4c3n2C)o1	2%	6%	-4%	1%	-6	u
CCCN(CCC)C1CC(=O)N(Cc2ccccc2)C1=O (stereo not given)	4%	7%	0%	-3%	4	20µM*
O=C(O)c1cccc(S(=O)(=O)N2CCN(S(=O)(=O)c3ccc4c(c3)OCCO4)CC2)c1	x	x	x	1%	x	x
CCOc1ccc(N2C(=O)CC(N3CCN(c4ccc([N+](=O)[O-])cc4)CC3)C2=O)cc1 (stereo not given)	-5%	-3%	0%	-2%	5	25µM*
COc1ccc(-c2nc(SCC(=O)Nc3c(C)cc(C)cc3C)n[nH]2)cc1	x	0%[57.1 µM]	-2%	1%	x	18%[57.1 µM]
O=C(CC1C(=O)NCCN1CC1CCCCC1)NCCCN1CCOCC1 (stereo not given)	1%	-6%	-3%	-15%	18	-14%
CCOC(=O)c1c(-c2ccc(C)o2)csc1NC(=O)CSc1ncn[nH]1	-1%	-5%	-4%	21%	0	40µM*
Cc1cccc(N2C(S)=C(C#N)C(=O)NC2c2ccco2)c1 (stereo not given)	6%	-4%	1%	5%	-2	-35%
CC1(C)c2ccccc2N2CCC(=O)NC21/C=C/c1ccco1 (stereo not given)	1%	-3%	-5%	u	-15	40µM*
CCN(CC)S(=O)(=O)c1ccc(N2CCOCC2)c(NC(=O)c2[nH]c(C)c(C(C)=O)c2C)c1	x	-3%	-5%	2%	11	1%
CC(=O)Nc1ccc(NC(=O)C2CCC(N3C(=O)C4C5C=CC(C6CC56)C4C3=O)CC2)cc1 (stereo not given)	1%	2%	-7%	2%	-19	25µM*
Cn1c(SCC(=O)N/N=C/C=C/c2ccco2)nc2ccccc21	0%	-13%	u	u	-13	45µM*
COC(=O)C1=C(C)N(Cc2ccccc2)C(=O)/C1=C\c1ccco1	-1%	11%	-15%	-12%	u	50µM*
Cc1cc2c(s1)c1cnn(Cc3cccc(C(F)(F)F)c3F)c(=O)c1n2C	x	x	x	-7%	x	x
Cc1ccccc1-c1nn[nH]n1	3%	2%[57.1 µM]	0%	0%	16	8%[57.1 µM]
CC(=O)N1CCN(c2nc(-c3ccc(Br)cc3)cs2)CC1	x	x	x	-6%	x	x
O=[N+]([O-])c1ccc(C2Nc3cccc4cccc(c34)N2)cc1	-1%	-7%	-6%	-6%	-2	35µM*
O=[N+]([O-])c1ccc(/C=N/Nc2ncccc2[N+](=O)[O-])s1	x	-14%[57.1 µM]	x	21%	-93*	30%[57.1 µM]
S=C1NC(c2ccccc2)N2C(=S)NC(c3ccccc3)N12 (stereo not given)	0%	4%	28µM*	-12%	-7	-4%
O=C(N/N=C/c1ccc([N+](=O)[O-])o1)C(O)c1ccccc1 (stereo not given)	-1%	-7%	-29%	-4%	-84*	u
SMILES	GALK inh	TrxR1 substrate	KAT2A inh	Pin1 inh	Giardia kill	TrxR1 inh
Nc1ncc(-c2cccc(-c3nn4c(=O)cc(N5CCNCC5)nc4s3)c2)cn1	x	x	x	35%	x	x
COc1ccccc1CNC(=O)c1cccc(S(=O)(=O)N(C)c2ccccc2)c1	x	-6%	-7%	-2%	-15	8%
Cc1ccc(/C=C2/C(=O)N(c3ccccc3)C(=S)N2C)o1	0%	-12%	-7%	34%	-14	20µM*
COc1cc(/C=C/C(=O)N2C(=O)c3cccc(N)c3C2=O)cc(OC)c1OC	-2%	6%	u	8%	9	-5%
O=c1c(C(c2ccc(Cl)cc2)c2c(O)nc3n(c2=O)CCS3)c(O)nc2n1CCS2	6%	4%	-16%	-9%	1	10µM*
CC[N+](C)(C)c1ccc(/C=C/c2ccncc2)cc1	x	-30%	x	x	x	-29%
CCN1CCN(Cc2c(O)ccc3oc(C)c(C(=O)Nc4cccc(Cl)c4C)c23)CC1	x	3%	-1%	-7%	x	24%
O=Cc1cccc(OC(=O)/C=C/c2ccco2)c1	-3%	-3%	u	x	30	32µM*
CC(=O)Nc1ccccc1OCC(=O)c1cc(C)n(Cc2cccs2)c1C	-1%	3%	-2%	-2%	-11	8%
O=S(=O)(NC(=S)NC1CCCCC1)c1ccccc1	0%	-6%	-5%	-10%	-21	3.2µM*
c1coc(-c2nc3c([nH]2)CCc2nonc2-3)c1	-2%	12%	0%	3%	4	22µM*
Cc1cnc2ccccc2c1/C=C/c1ccc(N)cc1	x	-7%	x	x	x	u
CCOC(=O)C(C)NC(=O)c1c2c(nc3ccccc13)C(=O)N(C1CCCCC1)C2 (stereo not given)	x	5%[57.1 µM]	-3%	-1%	x	23%[57.1 µM]
Cc1cc(=O)oc2c(CN3CCCC3)c(O)ccc12	-3%	836%	-28%	-2%	18	18µM*
Cc1ccc(N2CCN(C(=O)C3CCC(CNS(=O)(=O)c4ccc(Br)s4)CC3)CC2C)cc1 (stereo not given)	x	-8%	-6%	6%	x	4%
CCOc1ccc(NC(=O)c2nc(S(=O)(=O)Cc3ccc(C)cc3)ncc2Cl)cc1	x	-5%	x	x	x	u
COc1ccc(OC)c(/C=C/C(=O)OCC(=O)N2C(C)CCCC2C)c1 (stereo not given)	x	16%	-11%	2%	23	5%
CC1(C(=O)N2CCN(C(=O)c3ccco3)CC2)CC1(Br)Br (stereo not given)	-5%	0%	6.3µM*	-7%	-18	0%
Cc1ccc(C)n1-c1nc(=S)[nH][nH]1	-1%	6%	18µM*	-2%	1	-20%

Screening data deposited in PubChem BioAssay by National Center for Advancing Translational Sciences (NCATS).
